Several values for one entry are separate records, joined by “and”; a condition that tells them apart may be missing. Equal values may be shown once. Compounds without any hit were thinned out: in the full panel of roughly 79,000, 15% have a hit. Where a structure was tested more than once in an assay, its records may differ in their call. Activity calls are given as the source filed them. No stated cut-off is given here; in the data, active means growth inhibition above about 70%; inactive means the rest.
Tests used:
[1] = NCI Yeast Anticancer Drug Screen. Data for the mec2-1 strain (AID 157); details: S. cerevisiae mec2-1 strain, stronger effect = higher value
Summary of the method: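 Readout is yeast growth inhibition, normalised to vehicle-treated controls, in the mec2-1 strain exposed to compound.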

[2] = NCI Yeast Anticancer Drug Screen. Data for the sgs1 mgt1 strain (AID 161);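 further: 0% = growth of cultures given vehicle only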; details: S. cerevisiae sgs1 mgt1 strain, stronger effect = higher value
Summary of the method: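 Percent growth inhibition was derived by comparing compound-exposed mutant yeast with vehicle-exposed cultures. The strain carries alterations in DNA damage repair.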

[3] = NCI Yeast Anticancer Drug Screen. Data for the bub3 strain (AID 167); details: S. cerevisiae bub3 mutant strain, stronger effect = higher value
Summary of the method: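 Growth of a checkpoint-deficient yeast mutant is measured after compound exposure. Values represent inhibition relative to vehicle.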

[4] = NCI Yeast Anticancer Drug Screen. Data for the mlh1 rad18 strain (AID 175); details: S. cerevisiae mlh1 rad18 strain growth inhibition, stronger effect = higher value
Summary of the method: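 Test agents were incubated with a yeast strain of defined genotype (DNA damage repair defect). Inhibition of growth was derived by comparison with vehicle-exposed cultures.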

[5] = NCI Yeast Anticancer Drug Screen. Data for the cln2 rad14 strain (AID 165);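 further: 0% = growth equal to vehicle treated cultures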; details: S. cerevisiae cln2 rad14 strain, stronger effect = higher value
Summary of the method: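 Relative to vehicle controls, growth inhibition of compound-treated cln2 rad14 yeast was recorded.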

[6] = NCI Yeast Anticancer Drug Screen. Data for the rad50 strain (AID 155);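 further: 0% = growth of vehicle-only cultures of the same strain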; details: S. cerevisiae rad50 strain growth inhibition; at 50.0 µM; stronger effect = higher value
Summary of the method: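 Compounds were tested on a yeast strain with an engineered DNA damage repair alteration; the reported value is growth inhibition normalised to vehicle treatment.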

[7] = at 5.0 µM (retest, dose inferred, filed as 0.5)
[8] = at 50.0 µM (retest, dose inferred, filed as 5.0)

Measured: growth inhibition

O=C(CC(=O)c1ccccc1)c1ccccc1.O=C(CC(=O)c1ccccc1)c1ccccc1.O=C(CC(=O)c1ccccc1)c1ccccc1.[Al]
inactive: [1]; [7] 5% | [1]; [8] 4% | [2]; [7] 5% | [2]; [8] 2% | [2]; at 50.0 µM 43.6% | [3]; [7] 4% | [3]; [8] 3% | [3]; at 50.0 µM 6.55% | [4]; [7] 0% | [4]; [8] 0% | [4]; at 50.0 µM 20.4%
active: [1]; at 50.0 µM 86.4%

c1cc[c]([Sn]([c]2ccccc2)[c]2ccccc2)cc1.c1cc[c]([Sn]([c]2ccccc2)[c]2ccccc2)cc1
inactive: [1]; [7] 51% | [5]; [7] 9% | [3]; [7] 54%

COc1ccc2c(c1)CC(CN1CCC3(CC1)C(=O)NCN3c1ccccc1)O2 (stereo not drawn)
active: [2]; at 50.0 µM 86.4% | [5]; at 50.0 µM 79% | [4]; at 50.0 µM 78.5%
inactive: [1]; at 50.0 µM 57% | [3]; at 50.0 µM 55.5%

CCC1(O)C(=O)OCc2c1cc1n(c2=O)Cc2cc3ccc(C=O)cc3nc2-1 (stereo not drawn)
inactive: [6] 39.5% | [2]; at 50.0 µM -17.5% | [5]; at 50.0 µM 2.3% | [3]; at 50.0 µM -24.7%

CC(=O)OCC12CC(O)C(C)=CC1OC1C(O)C(OC(C)=O)C2(C)C12CO2 (stereo not drawn)
active: [1]; at 50.0 µM 91% | [2]; at 50.0 µM 90.3% | [5]; at 50.0 µM 77.3% | [3]; at 50.0 µM 91.8% | [4]; at 50.0 µM 92.1%
inactive: [1]; [7] 12% | [1]; [8] 36% | [2]; [7] 13% | [2]; [8] 36% | [5]; [7] 16% | [5]; [8] 39% | [3]; [7] 8% | [3]; [8] 21% | [4]; [7] 8% | [4]; [8] 37%

Oc1c(Cl)c(Cl)cc(Cl)c1Cl
inactive: [1]; [7] 7% | [1]; at 50.0 µM 68.9% | [2]; [7] 34% | [2]; at 50.0 µM 61.1% | [5]; [7] -27% | [3]; [7] 13% | [3]; at 50.0 µM 48.3% | [4]; [7] -6% | [4]; at 50.0 µM 61.8%
active: [1]; [8] 97% | [2]; [8] 95% | [5]; [8] 94% | [5]; at 50.0 µM 79.8% | [3]; [8] 92% | [4]; [8] 92%

CCCCSP(=S)(SCCCC)SCCCC
inactive: [6] 36.6% | [2]; at 50.0 µM 38.5% | [5]; at 50.0 µM -20.2% | [3]; at 50.0 µM 10.1% | [4]; at 50.0 µM 42%

O=[P+](O)O[P+](=O)O.O=[P+](O)O[P+](=O)O.O=[P+](O)O[P+](=O)O.O=[P+](O)O[P+](=O)O.[Cl][Pt].[Cl][Pt]
inactive: [1]; at 50.0 µM 27.8% | [2]; at 50.0 µM 26.2% | [5]; at 50.0 µM -32.5% | [3]; at 50.0 µM 18.1% | [4]; at 50.0 µM 12.9%

O=C([O-])CC(=O)[O-].[NH-][C@@H]1CCCC[C@H]1[NH-].[Pt+4]
inactive: [1]; at 50.0 µM -15.5% | [2]; at 50.0 µM -24.5% | [5]; at 50.0 µM -25.1% | [3]; at 50.0 µM -24.5%

CC(N)CCc1ccccc1 (stereo not drawn)
inactive: [6] 2.7% | [1]; at 50.0 µM -19.9% | [5]; at 50.0 µM 24.7% | [3]; at 50.0 µM 3.6% | [4]; at 50.0 µM 12.4%

COc1cc2c(cc1OC)C13CCN4CC5=CCOC(CC(=O)O)C(C5CC41)C3N2 (stereo not drawn)
91.8% (active) and 10.6% (inactive): [5]; at 50.0 µM
inactive: [6] 14.2% and -40.6% | [1]; at 50.0 µM 26.1% and -27.1% | [3]; at 50.0 µM -18.6% and -38.2% | [4]; at 50.0 µM 3.35% and -34.1%

S=C=NCCc1ccccc1
inactive: [1]; [7] -13% | [1]; [8] 18% | [1]; at 50.0 µM 48.4% | [2]; [7] -5% | [2]; [8] -8% | [2]; at 50.0 µM 42.5% | [5]; [7] 2% | [5]; [8] 8% | [5]; at 50.0 µM 28.1% | [3]; [7] 5% | [3]; [8] 20% | [3]; at 50.0 µM 43.8% | [4]; [7] -20% | [4]; [8] 15% | [4]; at 50.0 µM 61.6%

CCC1=C(CC2NCCc3cc(OC)c(OC)cc32)CC2c3ccccc3CCN2C1 (stereo not drawn)
inactive: [1]; at 50.0 µM -26.5% | [2]; at 50.0 µM -42.7% | [5]; at 50.0 µM -9.75% | [3]; at 50.0 µM -22.8% | [4]; at 50.0 µM -16.3%

O=CC(O)C(O)C(O)C(O)COP(=O)(O)Cc1ccccc1 (stereo not drawn)
inactive: [6] -44.9% and 4.75% | [2]; at 50.0 µM -62% and -32.6% | [5]; at 50.0 µM -25.3% and 28.1% | [3]; at 50.0 µM -10.2% and -9.4% | [4]; at 50.0 µM -48% and 7.55%

Cc1ccc(NC2=NCCS2)cc1Cl
inactive: [1]; at 50.0 µM 7.15% | [2]; at 50.0 µM 12.1% | [5]; at 50.0 µM 10.8% | [3]; at 50.0 µM 10.2% | [4]; at 50.0 µM 16.1%

CCNC(=S)S
inactive: [6] -7.35% | [2]; at 50.0 µM -13.1% | [5]; at 50.0 µM -0.6% | [3]; at 50.0 µM -2.25% | [4]; at 50.0 µM -3.75%

O=P(CCP(=O)(c1ccccc1)c1ccccc1)(c1ccccc1)c1ccccc1.[Cl][Sn]([Cl])([c]1ccccc1)[c]1ccccc1
inactive: [1]; [7] 45% | [5]; [7] 32%
active: [1]; [8] 99% | [1]; at 50.0 µM 90.1% | [2]; [7] 91% | [2]; [8] 98% | [2]; at 50.0 µM 88.5% | [5]; [8] 97% | [5]; at 50.0 µM 88.8% | [3]; [7] 81% | [3]; [8] 98% | [3]; at 50.0 µM 88% | [4]; [7] 88% | [4]; [8] 95% | [4]; at 50.0 µM 91.6%

— PubChem BioAssay (NCI)
